# MsrA act – bovine MsrA enzyme activators, primary screen, biochemical, absorbance, HTS; Methionine sulfoxide reductase A (Bos taurus); purified bovine MsrA, absorbance read-out; activation, % at 10.6 µM; actives 0.3% (n = 360,000); AID 602163, 2012; in the data active means activation above about 7.5%
# NadD inh – inhibitors of S. aureus NadD, primary screen, biochemical, colorimetric, uHTS; Nicotinate-nucleotide adenylyltransferase NadD (Staphylococcus aureus N315); purified NadD enzyme, colorimetric absorbance read-out; inhibition, % at 20 µM; actives 0.78% (n = 360,000); in the data active means inhibition above about 26%
# rCAG binder – binders of r(CAG) RNA repeats, primary screen, biochemical, fluorescence | inhibition, % at 3 µM | AID 651821, 2012 | r(CAG) RNA repeat, TO-PRO-1 dye displacement fluorescence | actives 1.3% (n = 370,000);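 active means inhibition above the plate cutoff, the mean of all test compounds on that plate plus 3 SD, cut at about 35% in these data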;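 further: higher means more dye released from RNA so lower well fluorescence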
# MsrA inhibitor – bovine MsrA enzyme inhibitors, primary screen, biochemical, absorbance, HTS; actives 0.75% (n = 360,000); Methionine sulfoxide reductase A (Bos taurus); inhibition, % at 15.5 µM; purified bovine MsrA, absorbance read-out; in the data active means inhibition above about 4.5%
# rCAG bind conf – small molecules binding CAG repeat RNA – biochemical, fluorescence, confirmation; shares compounds with rCAG binder; r(CAG) RNA repeat, TO-PRO-1 dye displacement fluorescence; inhibition, % at 3 µM; actives 70% (n = 4,300);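 active means inhibition above a per-plate cutoff, the mean inhibition of sample wells plus 3 SD, cut at about 35% in these data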;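 further: loss of TO-PRO-1 fluorescence as compound displaces dye from 1x1 AA loop RNA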
# DNA CAG counter – displacement of TO-PRO-1 from CAG DNA duplex, counter-screen for rCAG RNA repeat binder project, biochemical, fluorescence, TO-PRO-1 dye, d(CAG) DNA oligo | shares compounds with rCAG binder | d(CAG) DNA oligo TO-PRO-1 dye displacement | inhibition, % at 3 µM | actives 94% (n = 4,300) | AID 652068, 2013;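 active means inhibition above its plate's cutoff, the mean test-well inhibition plus 3 SD, cut at about 4.8% in these data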;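 further: hits displace the dye from DNA and so lower well fluorescence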
# Hits are given with their value; – = inactive; · = not tested or not shown. The list is not random: actives were taken first. Their share in the collection is about 2.7%.
SMILES,MsrA act,NadD inh,rCAG binder,MsrA inhibitor,rCAG bind conf,DNA CAG counter
O=[N+]([O-])c1ccc(S(=O)(=O)Nc2nnc(C3CCCCC3)s2)cc1,–,–,47,–,–,8.3
CSc1ncc(Cl)c(C(=O)Nc2nnc(SC/C=C/c3ccccc3)s2)n1,–,–,66.3,–,67.0,20.1
Cc1noc(NS(=O)(=O)c2ccc(NC(=O)c3ccc(N4C(=O)c5ccccc5C4=O)cc3)cc2)c1C,–,–,73.5,–,59.0,25.5
CCCCC(=O)NC(=S)Nc1cccc(NC(=O)c2ccccc2)c1,–,–,–,–,·,·
O=C(C=C(O)c1ccc(Cl)cc1)C(=O)NNC(=O)C(O)(c1ccccc1)c1ccccc1,–,–,71.2,–,35.5,12.1
C[C@H](CO)N1C[C@H](C)[C@@H](CN(C)C(=O)CN2CCOCC2)Oc2cc(Br)ccc2S1(=O)=O,–,–,–,–,·,·
CCCn1c(SCC(=O)c2c(N)n(C3CC3)c(=O)[nH]c2=O)nnc1-c1ccncc1,–,–,–,–,·,·
O=C(CCCN1C(=O)/C(=C/c2ccco2)SC1=S)Nc1ccccc1C(=O)O,–,–,88,–,83,49
CC1(C)CC(=O)C=C(c2n[nH]nc2C2=CCCCC2)C1,–,–,–,–,·,·
CCc1cc(C(=O)O)c(NC(=O)/C=C/c2ccc(OC)cc2)s1,–,–,–,–,·,·
O=C(O)c1ccc(Cl)c(S(=O)(=O)N2CCC(Cc3ccccc3)CC2)c1,–,–,62.5,–,45.4,13.4
CCOc1ccc(NC(=S)NNC(=S)Nc2cccc(C(F)(F)F)c2)cc1,–,–,38.4,–,54.7,21.6
Cn1c(SCC(=O)NC2CCCC2)nnc1-c1ccco1,–,–,–,–,·,·
CCOc1ccc(N2CC(C(=O)Nc3ccc(S(=O)(=O)Nc4nccs4)cc3)CC2=O)cc1 (stereo unspecified),–,–,48.6,–,–,11.6
COc1ccc(C=Nn2c(-c3ccccc3F)n[nH]c2=S)cc1OCc1ccccc1,·,·,50,·,42,10
O=C1NC(=O)C([N+](=O)[O-])=C(O)C1=O,–,–,–,–,·,·
O=C(CSCc1ccccc1)NNC(=S)Nc1cccc(Cl)c1Cl,–,–,58,–,65,26
Cc1cccc(CS(=O)(=O)c2ncc(Cl)c(C(=O)Nc3nnc(C(C)C)s3)n2)c1,–,–,·,·,·,·
COc1ccc(C(=O)NCc2cccnc2)cc1S(=O)(=O)N1CCCc2ccccc21,–,–,–,–,·,·
Cc1c(NS(=O)(=O)c2cccc(C(=O)NCc3ccco3)c2)c(=O)n(-c2ccccc2)n1C,–,–,–,–,·,·
CCc1ccc(/C=C/C(=O)C2C(=O)c3ccccc3C2=O)cc1,–,–,64,–,79,39
CC(=O)c1nnn(-c2ccc([N+](=O)[O-])cc2C)c1C,–,–,–,–,·,·
CCC1(C)C(Nc2c(C)cccc2C)=NC(=S)N1c1ccc(NC(C)=O)cc1 (stereo unspecified),–,–,–,–,·,·
CCOc1ccc(CCN2C(=O)C(=O)N([C@@H](Cc3ccccc3)CN3CCC[C@H]3CN3C(=O)C(=O)NC[C@@H]3Cc3ccc(O)cc3)C[C@@H]2Cc2ccc(O)cc2)cc1,–,–,–,–,·,·
COc1cc(/C=C2\S/C(=N/S(=O)(=O)c3ccc(C)cc3)NC2=O)c([N+](=O)[O-])cc1OC,–,–,85.5,–,84.0,51.0
SMILES,MsrA act,NadD inh,rCAG binder,MsrA inhibitor,rCAG bind conf,DNA CAG counter
CCOc1ccc2nc(N3C(=O)C(O)=C(C(=O)c4ccco4)C3c3ccco3)sc2c1 (stereo unspecified),–,–,–,–,·,·
CCOc1ccc(N2C(=O)CC(Sc3ncccn3)C2=O)cc1 (stereo unspecified),–,–,–,–,·,·
Cc1ccc(-c2ccc3c(c2)O[C@H](CN(C)C(=O)Nc2ccc(C(F)(F)F)cc2)[C@H](C)CN([C@H](C)CO)S3(=O)=O)cc1,–,–,–,–,·,·
O=C(O)c1cccc(S(=O)(=O)N2CCCC(c3nc4c(nnn4Cc4ccccc4Cl)c(=O)[nH]3)C2)c1 (stereo unspecified),–,–,43.0,–,–,9.3
C[C@H](CO)N1C[C@H](C)[C@@H](CN(C)S(=O)(=O)c2ccc(F)cc2)Oc2ccc(NC(=O)NC3CCCCC3)cc2C1=O,–,–,–,–,·,·
O=C(CN1C(=O)CCSc2ccccc21)Nc1cccc(Cl)c1F,·,·,–,·,·,·
CCc1nc2c(OCCC3CCCCC3)cccn2c1N(C)C(=O)c1ccc(C)cc1,–,–,–,–,·,·

# Bioassay records: PubChem, several laboratories
